FadD28 FP inh: M. tuberculosis FadD28 bisubstrate binding inhibition; AID 588549; 0.22% of 360,000 active; inhibition, % at 12.5 µM; FadD28 bisubstrate probe binding, fluorescence polarization; in the data active = inhibition above about 8.5%, passing the limit was not always enough; inconclusive = no clear call, values can overlap the other calls
BH1578 lux ind: quorum light induction in luxS cqsA deficient V. cholerae; V. cholerae BH1578 lux reporter, luminescence, 6 h; activation, % at 18.7 µM; 0.16% of 350,000 active; in the data active = activation mostly above about 9.7%, no sharp cut-off; inconclusive = no clear call, values can overlap the other calls; inactive = mostly below about 3.7%
TcdB GH inh: blocks C. difficile toxin B glycohydrolase activity. TcdB glycohydrolase enzymatic assay, plate reader. 0.24% of 350,000 active. P18177. inhibition, % at 9.99 µM; in the data active = inhibition above about 10%
Target sequence (P18177 whole entry, looked up): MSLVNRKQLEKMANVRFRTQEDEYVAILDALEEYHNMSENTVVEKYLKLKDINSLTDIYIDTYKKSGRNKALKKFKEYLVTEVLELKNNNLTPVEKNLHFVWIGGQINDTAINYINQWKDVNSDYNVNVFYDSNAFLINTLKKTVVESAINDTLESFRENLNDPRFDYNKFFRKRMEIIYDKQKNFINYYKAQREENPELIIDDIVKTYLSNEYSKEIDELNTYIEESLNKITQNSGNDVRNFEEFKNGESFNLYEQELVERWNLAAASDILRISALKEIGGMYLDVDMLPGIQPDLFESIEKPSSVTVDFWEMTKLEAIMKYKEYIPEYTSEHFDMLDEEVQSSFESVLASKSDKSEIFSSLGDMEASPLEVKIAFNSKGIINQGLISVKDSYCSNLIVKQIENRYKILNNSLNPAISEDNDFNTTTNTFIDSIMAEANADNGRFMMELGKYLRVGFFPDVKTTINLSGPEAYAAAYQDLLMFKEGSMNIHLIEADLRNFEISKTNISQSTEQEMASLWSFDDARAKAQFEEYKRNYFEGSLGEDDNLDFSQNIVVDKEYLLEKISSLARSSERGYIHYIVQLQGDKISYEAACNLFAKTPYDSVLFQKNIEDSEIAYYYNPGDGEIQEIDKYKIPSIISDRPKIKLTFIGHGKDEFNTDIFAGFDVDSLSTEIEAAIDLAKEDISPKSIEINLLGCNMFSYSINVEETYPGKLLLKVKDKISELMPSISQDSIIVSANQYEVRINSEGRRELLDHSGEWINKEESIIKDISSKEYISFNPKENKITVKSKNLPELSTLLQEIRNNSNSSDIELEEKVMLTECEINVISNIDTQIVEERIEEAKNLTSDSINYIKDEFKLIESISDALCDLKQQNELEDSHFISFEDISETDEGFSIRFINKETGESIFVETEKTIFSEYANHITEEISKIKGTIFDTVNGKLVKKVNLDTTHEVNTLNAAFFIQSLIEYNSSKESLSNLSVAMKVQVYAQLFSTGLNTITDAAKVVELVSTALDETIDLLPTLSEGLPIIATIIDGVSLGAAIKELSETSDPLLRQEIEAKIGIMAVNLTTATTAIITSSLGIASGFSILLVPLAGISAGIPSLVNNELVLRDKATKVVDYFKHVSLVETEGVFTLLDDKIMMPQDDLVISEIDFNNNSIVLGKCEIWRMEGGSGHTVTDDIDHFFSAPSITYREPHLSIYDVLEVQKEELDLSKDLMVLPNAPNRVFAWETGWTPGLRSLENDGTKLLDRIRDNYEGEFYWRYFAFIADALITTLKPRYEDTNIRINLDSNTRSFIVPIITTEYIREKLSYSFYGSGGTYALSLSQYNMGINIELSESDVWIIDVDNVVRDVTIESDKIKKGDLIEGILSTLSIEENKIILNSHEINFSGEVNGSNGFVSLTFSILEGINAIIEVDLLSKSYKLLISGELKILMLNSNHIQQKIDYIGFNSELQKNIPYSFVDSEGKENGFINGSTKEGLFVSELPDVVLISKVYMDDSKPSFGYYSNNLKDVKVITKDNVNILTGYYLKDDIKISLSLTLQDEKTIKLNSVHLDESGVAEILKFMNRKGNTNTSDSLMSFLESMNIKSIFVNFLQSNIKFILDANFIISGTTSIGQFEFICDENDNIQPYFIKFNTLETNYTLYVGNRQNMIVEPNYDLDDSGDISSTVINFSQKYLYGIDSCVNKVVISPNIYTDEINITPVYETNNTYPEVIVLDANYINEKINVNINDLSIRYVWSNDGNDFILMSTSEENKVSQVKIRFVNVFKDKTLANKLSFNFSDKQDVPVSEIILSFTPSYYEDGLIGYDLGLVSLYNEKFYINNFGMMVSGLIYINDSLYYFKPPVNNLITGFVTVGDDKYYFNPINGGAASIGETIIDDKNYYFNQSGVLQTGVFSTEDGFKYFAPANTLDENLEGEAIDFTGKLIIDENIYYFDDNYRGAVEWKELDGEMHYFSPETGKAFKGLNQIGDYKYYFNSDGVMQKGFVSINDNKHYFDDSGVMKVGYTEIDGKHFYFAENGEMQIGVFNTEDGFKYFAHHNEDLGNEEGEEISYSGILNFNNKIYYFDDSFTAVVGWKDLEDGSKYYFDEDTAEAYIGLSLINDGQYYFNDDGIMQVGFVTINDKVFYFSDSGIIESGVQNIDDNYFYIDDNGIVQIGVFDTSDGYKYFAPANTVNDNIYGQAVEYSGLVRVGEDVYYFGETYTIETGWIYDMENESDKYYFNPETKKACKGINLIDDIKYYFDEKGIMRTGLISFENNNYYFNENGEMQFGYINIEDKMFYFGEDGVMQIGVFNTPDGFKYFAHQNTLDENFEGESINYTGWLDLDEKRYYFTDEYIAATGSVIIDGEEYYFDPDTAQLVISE
Yp Topo-I inh: inhibitors of Yersinia pestis topoisomerase I | Y. pestis Topo-I cleavage product accumulation, plate reader | activity, % at 10 µM | 0.064% of 360,000 active; in the data active = activity above about 50%, passing the limit was not always enough; inconclusive = no clear call, values can overlap the other calls
BioA inh-1: blocks M. tuberculosis BioA enzyme activity; 0.096% of 360,000 active; purified M. tuberculosis BioA enzyme, plate reader; AID 602481; inhibition, % at 9.99 µM; in the data active = inhibition above about 40%; inconclusive = no clear call, values can overlap the other calls
BioA inh-2: blocks M. tuberculosis BioA aminotransferase; shares compounds with BioA inh-1; purified BioA enzyme, plate reader, dose response; max activity, %; 310 tested, under 10 active; AID 651679;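 also: top concentration of the dilution series was 10 µM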
HepG2 cytotox: cytotoxicity in HepG2 cells | shares compounds with BioA inh-1 | plate reader | max activity, % | 310 tested, under 10 active
NIH3T3 tox 5: cytotoxicity in NIH3T3 cells; shares compounds with BioA inh-1; plate reader; activity change, negative = cytotoxicity, % at 26 µM; 310 tested, under 10 active; AID 651900
Numbers stand for hits; i = inactive; ? = inconclusive; nt = not tested or not shown. Rows were chosen to be rich in hits. Some 0.61% of all compounds tested hit in one or more screens of this group. Unless noted, no rule for the calls is given here.

SMILES	FadD28 FP inh	BH1578 lux ind	TcdB GH inh	Yp Topo-I inh	BioA inh-1	BioA inh-2	HepG2 cytotox	NIH3T3 tox 5
Cc1cc(/C=C(/C#N)C(=O)Nc2ccccc2)c(C)n1-c1cccnc1	i	nt	i	i	54.6	i	i	i
COC(=O)C[C@@H]1C[C@@H]2c3cc(NC(=O)c4cccnc4)ccc3O[C@@H]2[C@@H](CO)O1	nt	nt	i	nt	51	i	i	i
CCC(=O)N1CCCCN2[C@@H](CO)[C@H](c3ccc(C#Cc4ccccc4F)cc3)[C@@H]2C1	nt	nt	i	nt	i	nt	nt	nt
COc1cc(/C=C/C(=O)OCC(=O)N(C)Cc2ccccc2)cc(OC)c1OC	i	i	i	i	i	nt	nt	nt
COC(=O)[C@@H]1[C@@H](CO)[C@@H]2Cn3c(ccc(-c4ccccc4)c3=O)[C@@H]2N1Cc1cccc(F)c1	nt	nt	i	nt	41.7	i	i	i
Cc1c(C(N)=O)sc(N)c1C(=O)OC(C)C	i	i	nt	i	91.5	i	i	i
CCN1CCN(CC(=O)c2c(C)n(Cc3ccccc3)c3ccc(OC)cc23)CC1	i	i	nt	i	i	nt	nt	nt
Cc1noc(C)c1NC(=O)Nc1ccc2c(c1)CC(=O)N([C@H](C)CO)C[C@H](C)[C@H](CN(C)Cc1ccccc1)O2	nt	nt	i	nt	i	nt	nt	nt
CCC(=O)N1CC[C@@H]2[C@@H](CO)N(C)c3ccc(-c4cccc(F)c4)cc3[C@@H]21	nt	nt	nt	nt	68	i	i	i
CCCNC(=O)Nc1ccc2c(c1)C(=O)N(C)C[C@H](OC)[C@@H](C)CN(C(=O)C1CCC1)[C@@H](C)CO2	nt	nt	i	nt	i	nt	nt	nt
C[C@H](CO)N1C[C@H](C)[C@@H](CN(C)Cc2ccc3c(c2)OCO3)Oc2ccc(NC(=O)Cn3cnnn3)cc2CC1=O	nt	nt	i	nt	48	i	i	i
COc1ccc(C(=O)OCC(=O)NC2CC2)cc1	i	i	i	i	i	nt	nt	nt
Cc1ccc(-c2nn(CCC(=O)Nc3cccnc3)c(=O)c3ccccc23)cc1	i	i	i	i	88.9	i	i	i
N#C[C@H]1[C@@H](c2ccc(C3=CCCC3)cc2)[C@H](CO)N1C(=O)Cc1ccncc1	nt	nt	i	nt	i	nt	nt	nt
O=C(CSc1nc2ccccc2c(=O)n1-c1ccccc1)N1CCN(CCO)CC1	i	i	nt	i	50.0	i	?	i
CNC(=O)C[C@@H]1CC[C@H]2[C@@H](COC[C@H](O)CN2C(=O)Nc2ccc(Cl)c(Cl)c2)O1	nt	nt	i	nt	i	nt	nt	nt
O=C1NC(=O)N(Cc2ccc(F)cc2)C(=O)/C1=C\c1ccc(N2CCCC2)cc1	i	i	i	i	nt	nt	nt	nt
CCCN1C[C@@H](C)[C@@H](OC)CN(C)C(=O)c2ccc(NC(=O)C3CCOCC3)cc2OC[C@@H]1C	nt	nt	i	nt	i	nt	nt	nt
C[C@H]1C=C(C(=O)N2CCN(Cc3ccc4c(c3)OCO4)CC2)O[C@@H](OCCCCO)C1	nt	nt	i	nt	i	nt	nt	nt
COc1ccc(/C=C2/C(=O)ON=C2c2ccccc2)cc1OC	i	i	nt	i	i	nt	nt	nt
O=C(c1cccc(F)c1)N1CC[C@@H]2[C@H]1c1cc(-c3cccc(F)c3)ccc1N[C@@H]2CO	nt	nt	nt	nt	73	i	i	i
C[C@@H](C(=O)N1CCN(Cc2ccc3c(c2)OCO3)CC1)n1nnc2ccccc2c1=O	i	i	i	i	70.1	i	i	i
COc1ccc(-c2nc3cnccn3c2Nc2ccc3c(c2)OCO3)cc1	i	i	i	i	54.0	i	i	i
O=C(O)CC/C(=C\c1ccc(N2CCCC2)c([N+](=O)[O-])c1)c1nc2ccccc2s1	?	i	i	i	nt	nt	nt	nt
O=C(NN=Cc1ccc(F)cc1)c1ccccc1NS(=O)(=O)c1cccs1	i	i	i	i	i	nt	nt	nt
SMILES	FadD28 FP inh	BH1578 lux ind	TcdB GH inh	Yp Topo-I inh	BioA inh-1	BioA inh-2	HepG2 cytotox	NIH3T3 tox 5
CCCNC(=O)N[C@@H]1CC[C@@H](CC(=O)NCCc2ccccc2)O[C@@H]1CO	nt	nt	i	nt	i	nt	nt	nt
CNC(=O)C[C@H]1CC[C@@H]2[C@H](COC[C@@H](O)CN2C(=O)Nc2ccc(Cl)c(Cl)c2)O1	nt	nt	i	nt	83	i	i	i
O=C(Nc1ccccc1)N1CCN(Cc2ccc3c(c2)OCO3)CC1	i	i	i	i	76.1	i	?	?
Cc1ccc(S(=O)(=O)Nc2ccc3c(c2)C(=O)N([C@@H](C)CO)C[C@H](C)[C@H](CN(C)C(=O)Nc2c(C)noc2C)OCCCC[C@@H](C)O3)cc1	nt	nt	i	nt	nt	nt	nt	nt
CC(=O)Nc1nc(C)c(Oc2ccc(Cl)cc2)c(=O)[nH]1	i	i	i	i	i	nt	nt	nt
COCC(=O)N1CC[C@@H]2[C@@H](CO)N(C)c3ccc(-c4ccc(F)cc4)cc3[C@@H]21	nt	nt	nt	nt	61	i	i	i
O=C(Nc1ncc2c(n1)CC(c1cccc(Cl)c1)CC2=O)c1ccco1 (stereo not given)	i	i	i	i	61	i	i	i
COc1ccc(Nc2c(-c3ccc(OC)cc3)nc3cnccn23)cc1	i	i	i	i	46.0	i	i	i
O=C(c1cccc(F)c1)N1CC[C@@H]2[C@H](CO)Nc3ccc(-c4cccc(F)c4)cc3[C@@H]21	nt	nt	nt	nt	41	i	i	i
COc1cccc(CN2[C@H](CO)[C@@H](c3ccccc3)C23CN(C(=O)C2CCC2)C3)c1	nt	nt	i	nt	nt	nt	nt	nt
O=C(Nc1cccnc1)c1ccc(N2CCCC2)c([N+](=O)[O-])c1	i	i	i	i	72.1	i	i	i
Cc1c(NC(=O)c2cc3ccccc3o2)cccc1-n1cnnn1	i	i	i	i	46	i	i	i
COCC(=O)N1[C@@H](CO)[C@@H](c2ccccc2)C12CN(C(=O)NC1CCCC1)C2	nt	nt	i	nt	nt	nt	nt	nt
CCN1[C@H](C(=O)NCc2ccccc2)[C@@H](CO)[C@@H]2Cn3c(ccc(-c4cccnc4)c3=O)[C@@H]21	nt	nt	i	nt	41.1	i	i	i
O=C(Nc1ncc2c(n1)CC(c1ccccc1)CC2=O)c1ccco1 (stereo not given)	i	i	i	i	98	i	i	i
COc1cc(-c2n[nH]c(=S)n2-c2cccc(C(F)(F)F)c2)cc(OC)c1OC	i	i	nt	i	42.6	i	i	i
O=C(c1ccc(Br)s1)N1CCN(Cc2ccc3c(c2)OCO3)CC1	i	i	nt	i	59.0	i	i	i
CN1c2ccc(-c3cccc(F)c3)cc2[C@H]2[C@H](CCN2C(=O)C2CC2)[C@H]1CO	nt	nt	i	nt	41	i	i	i
CCc1nc2ccc(Br)cc2c(=O)n1-c1ccccc1C(F)(F)F	i	i	i	i	59.9	i	?	i
CCn1c(=O)c(=O)n(CC)c2cc(S(=O)(=O)Nc3cc(C)ccc3C)ccc21	i	i	i	i	42	i	i	i
C[C@H]1CCCCO[C@H](CN(C)C(=O)C2CCCCC2)[C@@H](C)CN([C@@H](C)CO)C(=O)c2cc(NS(=O)(=O)c3ccc(Cl)cc3)ccc2O1	nt	nt	i	nt	i	nt	nt	nt
CO[C@H]1CN(C)C(=O)c2ccc(NC(C)=O)cc2OC[C@@H](C)N(C(=O)C2CCCCC2)C[C@H]1C	nt	nt	i	nt	53	i	i	i
Cc1ccc(-n2nnnc2SC(C)C(=O)NCC(=O)Nc2ccc(F)c(F)c2F)c(C)c1 (stereo not given)	i	i	nt	i	nt	nt	nt	nt
O=[N+]([O-])c1cccc(C(=Nc2ccccc2Cl)NO)c1	i	i	nt	i	i	nt	nt	nt

High-throughput results (PubChem BioAssay)
